The text below walks through data of PubChem BioAssay (NCATS).

The target in test [1] is Glutathione peroxidase 1 (Homo sapiens) (UniProt P07203). As to the kind of experiment: Primary qHTS Assay for Inhibitors of Recombinant Selenoprotein Glutathione Peroxidase 1 (GPX1) (AID 1845191). Further: nearly all actives have a fitted effect of over 65% in size. In outline:
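Recombinant GPX1 (10 nM final) was preincubated with compound for 30 min at room temperature, then reacted with 1 mM GSH, 0.5 mM CHP, 0.5 mM NADPH and 100 nM glutathione reductase; NADPH fluorescence (340/450 nm) was read at 0 and 15 min.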
In general terms: In qHTS, concentration-response curves come from the screen itself.

Test [2] deals with Phospholipid hydroperoxide glutathione peroxidase GPX4 (Homo sapiens) (UniProt P36969). The test can be described thus: Primary qHTS Assay for Inhibitors of Recombinant Selenoprotein Glutathione Peroxidase 4 (GPX4) (AID 1845192). Further: nearly all actives have a fitted effect of over 65% in size. In outline:
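GR-coupled readout: 100 nM GR, 1 mM GSH, 0.5 mM NADPH; NADPH fluorescence (ex 340/em 450 nm) read at t=0 and after 15 min RT. GPX4 200 nM, preincubated 30 min with compound; substrate 0.5 mM CHP.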

Test [3] deals with Luciferin 4-monooxygenase (Photinus pyralis) (UniProt P08659). The test can be described thus: Primary firefly luciferase (FLuc) qHTS assay for identification of artifact compounds. (AID 1845220). Further: nearly all actives have a fitted effect of over 60% in size. In outline:
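In this counter-screen for luciferase artifacts, test compounds met substrate (10 uM each luciferin and ATP) before 10 nM enzyme started the reaction. Light output was measured 5 min later.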

A short description of test [4]: NCATS anti-infectives library activity on HEK293 viability as a counter-qHTS vs the C. elegans viability qHTS (AID 1745854).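 Further: HEK293 cells exposed to compounds for 24 hr before the viability read; on the % scale 0 is the no-effect control and ±100 the full control effect.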 In a few lines:
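Cytotoxicity in human HEK293 cells is measured by ATP-dependent CellTiter-Glo luminescence following a 24 hr incubation with titrated library compounds at 37C. Top final concentration is 41.7 uM.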

Test [5] in a line: Viability counterscreen for antagonist of constitutive androstane receptor (CAR) against the NCATS DSHEA and TCM libraries (AID 1794837).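 Further: compound exposure lasted 24 h before viability reading; 0% is about no effect.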 In a few lines: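 Cells: HepG2 line carrying CYP2B6 reporter and hCAR, seeded and attached 5 h. Then pin-transferred test substances plus agonist CITCO at 48 uM final; 24 h incubation; fluorogenic viability reagent, 1 h.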
For orientation: Counterscreens check selectivity or assay interference.

Test [6] is described as follows: Viability counterscreen for agonist of constitutive androstane receptor (CAR) against the NCATS DSHEA and TCM libraries (AID 1794838).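 Further: HepG2 cells with CYP2B6 reporter and hCAR plus 0.75 µM PK11195 antagonist; 0% is about no effect.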 In outline:
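Cell health was measured as CellTiter-Fluor signal in HepG2-CYP2B6-hCAR cells treated for 24 h with substances alongside the hCAR antagonist PK11195 (0.75 uM final).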

Test [7] concerns the target Nuclear receptor subfamily 1 group I member 3 (Homo sapiens) (UniProt Q14994). As to the kind of experiment: Primary qHTS for agonist of constitutive androstane receptor (CAR) against the NCATS DSHEA and TCM libraries (AID 1794839). Further: potency means the concentration at half of the fitted maximal effect. In outline:
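qHTS, agonist mode: HepG2-CYP2B6-hCAR, 2,500 cells/well, 5 h attach; cpds + PK11195 0.75 µM final; 24 h, 37 °C, 5% CO2. Readouts: CellTiter-Fluor (405/540 nm), then ONE-Glo luminescence.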

Test [8] can be described thus: HepG2 viability counterscreen (readout 2: ATP content) against the NCATS DSHEA and TCM libraries (AID 1794840). Further: 0% is about no effect. In a few lines:
(§1)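 Same wells read twice: first fluorescence from cleaved GF-AFC substrate (25 uM final, 30 min, 37C) for live-cell protease, then CellTiter-Glo luminescence after 30 min at room temperature for ATP. HepG2 cells were exposed ~24 h to substances.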

Test [9] in a line: HepG2 viability counterscreen (readout 1: protease activity) against the NCATS DSHEA and TCM libraries (AID 1794841).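 Further: cells exposed to compounds for about 24 h before the protease read; 0% is about no effect.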 In outline:
as §1

Molecules are shown by their SMILES. Unmarked numbers belong to inactive results. Results filed as inconclusive are left out. Calls of active or inactive are those of the source. The call rests on the fitted dose curve; in most records, active means well fitted curve in the direction sought with a large enough effect; inconclusive means small, poorly fitted or top-dose-only effect, or another doubt; inactive means no such curve, though single readings can be large; an effect the other way counts as inactive or inconclusive.

Chain of Phospholipid hydroperoxide glutathione peroxidase GPX4 (Homo sapiens) (P36969 whole entry, looked up): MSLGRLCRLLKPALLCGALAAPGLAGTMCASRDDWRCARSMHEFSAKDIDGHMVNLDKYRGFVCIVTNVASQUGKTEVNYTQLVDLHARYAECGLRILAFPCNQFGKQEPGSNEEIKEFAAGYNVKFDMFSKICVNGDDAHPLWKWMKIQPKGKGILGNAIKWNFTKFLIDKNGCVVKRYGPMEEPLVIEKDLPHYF
Chain of Glutathione peroxidase 1 (Homo sapiens) (P07203 whole entry, looked up): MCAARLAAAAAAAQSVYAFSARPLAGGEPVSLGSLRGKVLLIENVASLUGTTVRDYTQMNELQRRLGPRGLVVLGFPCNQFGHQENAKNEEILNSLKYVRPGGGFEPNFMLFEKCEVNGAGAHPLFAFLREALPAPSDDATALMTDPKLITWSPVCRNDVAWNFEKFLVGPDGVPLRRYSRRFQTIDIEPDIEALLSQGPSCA
Chain of Nuclear receptor subfamily 1 group I member 3 (Homo sapiens) (Q14994 whole entry, looked up): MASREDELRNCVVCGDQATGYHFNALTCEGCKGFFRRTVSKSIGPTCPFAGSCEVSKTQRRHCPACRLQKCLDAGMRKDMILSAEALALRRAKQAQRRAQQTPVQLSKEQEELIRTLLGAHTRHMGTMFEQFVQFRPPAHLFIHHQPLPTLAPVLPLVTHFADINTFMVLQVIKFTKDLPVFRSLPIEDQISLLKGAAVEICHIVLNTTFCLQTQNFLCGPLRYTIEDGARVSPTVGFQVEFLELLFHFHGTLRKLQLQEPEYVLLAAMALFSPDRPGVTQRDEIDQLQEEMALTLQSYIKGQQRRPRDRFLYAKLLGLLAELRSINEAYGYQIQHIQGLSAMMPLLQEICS

With `CS(=O)(=O)N(Cc1ccco1)CC(O)Cn1c2ccccc2c2ccccc21` (stereo not drawn), the Potency entry in [1], in test [2] and in test [3] was “inactive” in each case.

With `Cc1ccc(/C=N/NC(=O)c2ccccc2Oc2ccccc2)o1`, the Potency result in test [1] and in [2] was “inactive” each time.

For the compound `COc1ccc(-c2coc3cc(O)cc(O)c3c2=O)cc1`, the Potency entry in [1] and in test [2] was “inactive” in each case.

As to `O=c1c(-c2ccc(O)cc2)coc2cc(O)ccc12`, the Potency result in [1] and in test [2] was “inactive” throughout.

As to `Cc1ccc(C(C)(O)c2nc3ccccc3s2)c(C)c1` (stereo not drawn), the Potency entry in test [1] and in test [2] was “inactive” each time.

Regarding `C[C@H](NC(=O)C(=O)Nc1ccccc1C(C)(C)C)C(=O)N[C@@H](CC(=O)O)C(=O)COc1c(F)c(F)cc(F)c1F`, the activity change, negative = cytotoxicity in [4] is -18.7% [at 8.35 µM]. For the same compound, the Potency result in test [1] and in test [2] was “inactive” throughout.

As to `CC(C)C[C@H](CC(=O)O)C(=O)N[C@@H](Cc1c[nH]c2ccccc12)C(=O)N[C@@H](C)c1ccccc1`, the Potency result in test [1] and in [2] was “inactive” each time.

As to `O=c1c(-c2ccc(O)cc2)coc2cc(O[C@@H]3O[C@H](CO)[C@H](O)[C@H](O)[C@H]3O)ccc12`, the result in [5], in [6], in test [8] and in [9] was inactive. Further, the Potency in test [7] was 10 µM (active).

As to `C[C@]12CC[C@@H]3c4ccc(O)cc4C[C@@H](CCCCCCCCCS(=O)CCCC(F)(F)C(F)(F)F)[C@H]3[C@H]1CC[C@H]2O` (stereo partly drawn), the Potency entry in test [1] and in test [2] was “inactive” throughout.

Consider `COc1ccc2c(Oc3ccc(NC(=O)c4c(C)n(CC(C)(C)O)n(-c5ccccc5)c4=O)nc3)ccnc2c1`, for which the Potency entry in test [1], in test [2] and in test [3] was “inactive” throughout.

Take `CO[C@H]1C=CO[C@@]2(C)Oc3c(C)c(O)c4c(O)c(c5c(c4c3C2=O)NC2(CCN(CC(C)C)CC2)N=5)=NC(=O)C(C)=CC=C[C@H](C)[C@H](O)[C@@H](C)[C@@H](O)[C@@H](C)[C@H](OC(C)=O)[C@H]1C`: the Potency entry in test [2] and in [3] was “inactive” each time.
